Cruzain noTriton: qHTS Assay for Promiscuous and Specific Inhibitors of Cruzain (without detergent); Potency, µM, without a hit: max response, negative = inhibition, most hits filed as inhibitors; purified cruzain, Z-FR-AMC fluorescence, no detergent; Cruzipain (Trypanosoma cruzi), P25779; 200,000 compounds, 2.3% hits; AID 1476, 2009;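 further: plate controls were enzyme without inhibitor for no effect and buffer without enzyme for full effect; nearly all actives have a fitted effect of over 40% in size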
Target sequence (P25779 123-467 limits assumed): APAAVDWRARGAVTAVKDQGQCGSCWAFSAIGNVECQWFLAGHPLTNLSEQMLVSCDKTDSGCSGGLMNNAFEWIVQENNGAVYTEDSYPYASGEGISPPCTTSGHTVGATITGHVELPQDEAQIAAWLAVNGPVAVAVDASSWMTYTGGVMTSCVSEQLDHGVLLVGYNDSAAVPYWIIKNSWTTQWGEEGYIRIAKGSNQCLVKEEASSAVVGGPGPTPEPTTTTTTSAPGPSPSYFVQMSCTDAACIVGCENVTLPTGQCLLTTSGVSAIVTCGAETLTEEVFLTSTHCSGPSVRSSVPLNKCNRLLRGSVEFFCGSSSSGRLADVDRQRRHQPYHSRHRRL
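Detergent-free condition (0.00005% Triton X-100) in acetate buffer pH 5.5 with DTT. 1.5 nM enzyme and compound were pre-mixed 15 min, then 2 uM Z-FR-AMC substrate added; reaction progress from fluorescence change between first and third reads (60 s).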
Cruzain inh Det: qHTS Assay for Promiscuous and Specific Inhibitors of Cruzain (with detergent); Cruzipain (Trypanosoma cruzi), P25779; purified cruzain, Z-FR-AMC fluorescence, 0.01% Triton; Potency, µM, inactives show max response, negative = inhibition, hits mostly inhibitors; 200,000 compounds, 0.43% hits;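 further: plate controls were neutral wells for no effect and buffer without enzyme for full effect; nearly all actives have a fitted effect of over 40% in size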
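Cysteine protease activity tested under reducing, mildly acidic conditions (100 mM sodium acetate pH 5.5, 5 mM DTT) plus 0.01% Triton X-100. Cruzain 1.5 nM; substrate Z-FR-AMC 2 uM; 15 min compound preincubation at room temperature.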
Numbers without * were called inactive; ? = inconclusive. Sampled rows, rich in hits. Any-hit rate of the full collection: about 2.5%. The call rests on the fitted dose curve; in most records, active means well fitted curve in the direction sought with a large enough effect; inconclusive means small, poorly fitted or top-dose-only effect, or another doubt; inactive means no such curve, though single readings can be large; an effect the other way counts as inactive or inconclusive. Potency means the concentration at half of the fitted maximal effect.

SMILES | Cruzain noTriton | Cruzain inh Det
O=C(Oc1ccccc1)N1CCC2(CCCN(c3ncccn3)C2)CC1 | -3% | -4%
Cc1cccc(N2C(=O)NC(=O)/C(=C\c3cccn3-c3ccc(Cl)cc3)C2=O)c1 | -29% | -2%
O=C(Nc1nc(-c2cccnc2)cs1)c1ccc(S(=O)(=O)N2CCOCC2)cc1 | -3% | 7%
CCOC(=O)c1sc(Nc2nc3c(F)cccc3s2)cc1C | 16µM* | 1%
N=C(N)SCc1cccc2c(=O)cc(-c3ccccc3)oc12 | -3% | -4%
CN1CCN(c2ncc3nc(-c4cccc(C#N)c4)c(=O)n(C)c3n2)CC1 | ? | 18µM*
Cc1nc(C)c(CCNC(=O)c2cccc(Cl)c2)s1 | -29% | ?
COc1cc(Cl)c(C)cc1NC(=O)CN1c2ccccc2S(=O)(=O)c2ccccc21 | 25µM* | -6%
O=C(NCc1ccc2c(c1)OCO2)C1CCN(c2ccc(S(=O)(=O)N3CCCC3)cc2)CC1 | 25µM* | -1%
Cc1ccc(CNC(=O)c2cccc(NC(=O)N3CCSc4ncccc43)c2)cc1 | -4% | -8%
Clc1ccc2[nH]c3c(NCC4CCCO4)ncnc3c2c1 (configuration not stated) | 20µM* | ?
O=[N+]([O-])c1ccc(-c2cn(-c3ccc(Cl)cc3)c(=S)[nH]2)cc1 | ? | -1%
COc1ccc(N2CCN(C(=O)c3cccc(NC(=O)c4nsc5ccccc45)c3)CC2)cc1 | -23% | -1%
CCOC(=O)C1=C(C)NC(C)=C(C(=O)OCC)C1c1cccs1 | 7% | -4%
Cc1c(Cl)cccc1NC(=O)NCCOCCn1c(=O)oc2ccccc21 | -2% | 1%
O=C1OC(c2ccccc2)=N/C1=C\C=C\c1ccccc1[N+](=O)[O-] | 16µM* | 13µM*
Nc1nc(SC/C=C\c2ccccc2)c2[nH]cnc2n1 | -8% | -1%
O=C(/C=C/c1ccccc1)NC(NC(=S)Nc1cccc(Cl)c1)C(Cl)(Cl)Cl (configuration not stated) | ? | -1%
CC(C)c1nc(N2CCN(C(=O)c3ccccc3)CC2)c(C#N)c2c1COC(C)(C)C2 | 11% | -9%
Cc1cc(C(=O)CSc2nnnn2-c2ccccc2)c(C)n1-c1ccc2c(c1)OCO2 | 3.2µM* | -3%
O=C(O)NCC1CCCCC1 (tested in a mixture with another compound) | -10% | 2%
O=S(=O)(Nc1nc2ccccc2nc1Nc1ccc2c(c1)OCCO2)c1cccs1 | 25µM* | -5%
COc1ccc(Br)cc1CNC(=O)C1CCN(c2nnc(-n3cccc3CNc3ccc(C)cc3)s2)CC1 | 32µM* | -2%
O=C(Nc1nnc(S(=O)(=O)N2CCc3ccccc32)s1)c1ccccc1Cl | -7% | -1%
CC(C1OC(C)(C)C(O)C1O)C1CC[C@@]2(C)C3=CCC4C(C)(C)C(=O)CC[C@]4(C)C3CC[C@@]12C (some centres not stated) | 27% | 3%
SMILES | Cruzain noTriton | Cruzain inh Det
c1ccc2[nH]c(CSc3nnc(-c4ccncc4)o3)nc2c1 | 13µM* | -20%
O=C(Nc1ccc(Br)cn1)c1cccc(-c2cc3ccccc3oc2=O)c1 | ? | -12%
Cc1ccc(NC(=O)COC(=O)CNC(=O)c2ccc3ccccc3c2)c([N+](=O)[O-])c1 | 3.2µM* | 7.1µM*
O=c1c(-c2cc(F)cc(F)c2)nc2cnc(N3CCNCC3)nc2n1Cc1ccc(F)cc1 | -14% | -11%
O=C(N/N=C/c1cn(-c2ccccc2)nc1-c1cc2ccccc2o1)c1ccccc1Br | 7.9µM* | -4%
COCCCn1c(=N)c(S(=O)(=O)c2ccccc2)cc2c(=O)n3cccc(C)c3nc21 | -1% | -2%
CCOc1ccccc1N(C)C(=O)NCc1noc2ccccc12 | -6% | -1%
CCCOc1ccc(-c2nonc2NC(=O)c2ccco2)cc1OCCC | -10% | -4%
Cc1cc(C(=O)CSc2nnnn2-c2ccccc2)c(C)n1CCc1ccccc1 | -9% | 1%
Cc1cc2oc(=O)cc(-c3ccccc3)c2c(C)c1-c1cccc(N)c1 | ? | 2%
CSc1ccc(C2c3c(oc4ccc(F)cc4c3=O)C(=O)N2c2ccc(C)cn2)cc1 (configuration not stated) | 0% | -1%
CCC(=O)N1CCc2cc(Br)cc(S(=O)(=O)N3CCCC(C(=O)N(C)c4ccc(Br)cc4)C3)c21 (configuration not stated) | ? | -4%
CN1C(=O)C2(SCC(=O)N2c2cccc(C(F)(F)F)c2)c2ccccc21 (configuration not stated) | ? | -6%
Cc1ccc(C(=O)NCC(=O)OCC(=O)Nc2ncc(C(F)(F)F)cc2Cl)cc1 | 6.3µM* | 7.1µM*
COC(=O)C1(CC(C)C)C=C2C(=C(C(C)C)C(=O)C2C)CN1 (configuration not stated) | -7% | 0%
Cc1cc(C)c2cc(CN(CCN3CCCC3)C(=O)Nc3ccc(F)cc3)c(=O)[nH]c2c1 | ? | -2%
Cn1c(-c2ccc(-c3ccccc3)cc2)c[nH]c1=S | 10µM* | -9%

High-throughput results: PubChem, National Center for Advancing Translational Sciences (NCATS)
